This is an account of results in PubChem BioAssay (NCATS).

Results filed as inconclusive are left out. Calls of active or inactive are those of the source. Unless noted, calls come from the whole dose curve.

In test [1] the target is Glucocorticoid receptor (Homo sapiens) (UniProt P04150). Kind of test: qHTS assay for small molecule agonists of glucocorticoid receptor signaling (AID 588532; active = well fitted curve in the direction sought with a large enough effect in the signal ratio, with a control signal flat; the % refers to the signal ratio;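 note: 100% = dexamethasone at 0.1 µM and 0% = DMSO only wells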). Particulars: HeLa MMTV-bla, beta-lactamase ratio, agonist, 18 h; stronger effect = higher value; percent of dexamethasone control, DMSO zero. Summed up:
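Stimulation of a glucocorticoid response element-driven beta-lactamase gene was measured in HeLa cells. Responses were scaled between DMSO basal and 0.1 uM dexamethasone, then fitted for half-maximal stimulation.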

The target is the same in test [2]. The test can be described thus: qHTS assay for small molecule antagonists of glucocorticoid receptor signaling (AID 588533; active = well fitted inhibition curve with a large enough effect in the signal ratio, with a control signal flat, not every such curve was filed as active; the % refers to the signal ratio;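 note: cells stimulated with 2 nM dexamethasone as agonist; % is set by controls: 0 for no effect and ±100 for the full control effect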). Conditions: HeLa MMTV-bla, GRE beta-lactamase ratio, antagonist mode, 18 h; series mostly up to 76.8 µM. In short, it runs like this:
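Antagonist-mode qHTS: compound titrations added to GRE-bla HeLa cells, then dexamethasone 2 nM final; 18 h, 37 C. CCF4 FRET fluorescence normalized to dexamethasone and DMSO; IC50 from Hill fit.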
In general terms: Quantitative high-throughput screening tests each substance at several concentrations.

Test [3] can be described thus: qHTS assay for small molecule antagonists of peroxisome proliferator-activated receptor delta signaling (AID 588535; active = well fitted inhibition curve with a large enough effect in the signal ratio, with a control signal flat, not every such curve was filed as active; the % refers to the signal ratio;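 for max response: cells co-treated with a PPAR-delta agonist as stimulator during compound exposure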). Conditions: HEK293T PPARd-UAS-bla, beta-lactamase FRET ratio, 18 h; 460 nm channel. Summed up: (§1)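 GeneBLAzer PPAR-delta-UAS-bla HEK293T cells in medium with 2% charcoal/dextran FBS were preincubated 5 hrs at 37 C, then given compounds, incubated 18 hrs at 37 C, and read by CCF4 beta-lactamase fluorescence; IC50 from Hill fits.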

The target of test [4] is Peroxisome proliferator-activated receptor delta (Homo sapiens) (UniProt Q03181). The description is as above. Particulars: HEK293T PPARd-UAS-bla, beta-lactamase FRET ratio, 18 h; series mostly up to 76.7 µM. In short, it runs like this: as §1
Peroxisome proliferator-activated receptor delta (Homo sapiens), sequence (Q03181 whole entry, looked up): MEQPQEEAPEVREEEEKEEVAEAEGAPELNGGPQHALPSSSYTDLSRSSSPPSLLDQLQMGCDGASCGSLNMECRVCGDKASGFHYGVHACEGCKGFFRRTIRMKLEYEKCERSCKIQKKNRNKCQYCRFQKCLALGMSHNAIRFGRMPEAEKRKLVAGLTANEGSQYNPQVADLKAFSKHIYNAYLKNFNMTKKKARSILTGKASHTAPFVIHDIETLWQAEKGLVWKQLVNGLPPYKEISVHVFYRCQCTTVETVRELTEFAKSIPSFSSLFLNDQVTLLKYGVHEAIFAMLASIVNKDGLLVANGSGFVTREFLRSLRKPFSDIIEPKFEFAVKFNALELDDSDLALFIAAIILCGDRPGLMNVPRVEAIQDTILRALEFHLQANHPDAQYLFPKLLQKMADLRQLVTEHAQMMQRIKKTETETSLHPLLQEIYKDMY
Test [5] has as its target Peroxisome proliferator-activated receptor gamma (Homo sapiens) (UniProt P37231). The test can be described thus: qHTS assay for small molecule agonists of peroxisome proliferator-activated receptor gamma signaling (AID 588536; active = well fitted curve in the direction sought with a large enough effect in the signal ratio, with a control signal flat, not every such curve was filed as active; the % refers to the signal ratio;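 note: 0% = DMSO basal wells and 100% = rosiglitazone at 2 µM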). Conditions: HEK293 PPARg-UAS-bla, beta-lactamase ratio, 16 h, percent of rosiglitazone response, DMSO as zero; series mostly up to 76.7 µM. Summed up:
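Ratiometric blue/green fluorescence (405 nm excitation; 460 and 530 nm emission) from CCF4-loaded HEK293 reporter cells serves as signal. Exposure to test compounds lasts 16 h at 37 C in medium containing 1% charcoal/dextran-treated serum.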

The target in test [6] is Vitamin D3 receptor (Homo sapiens) (UniProt P11473). The test can be described thus: qHTS assay for small molecule antagonists of vitamin D receptor signaling (AID 588541).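 Note: receptor activated by calcitriol during compound treatment; % is set by controls: 0 for no effect and ±100 for the full control effect.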 Conditions: HEK293T VDR-UAS-bla, beta-lactamase ratio, antagonist mode; series mostly up to 76.7 µM. Summed up: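 VDR-UAS-bla HEK293T cells (2000/well, 2% charcoal-stripped FBS) were treated with titrated compounds plus 1-alpha,25-dihydroxyvitamin D3 (50 nM or 3 nM final) for 16 h at 37 C. CCF4 beta-lactamase fluorescence was read; Hill fits gave IC50.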
Vitamin D3 receptor (Homo sapiens), sequence (P11473 whole entry, looked up): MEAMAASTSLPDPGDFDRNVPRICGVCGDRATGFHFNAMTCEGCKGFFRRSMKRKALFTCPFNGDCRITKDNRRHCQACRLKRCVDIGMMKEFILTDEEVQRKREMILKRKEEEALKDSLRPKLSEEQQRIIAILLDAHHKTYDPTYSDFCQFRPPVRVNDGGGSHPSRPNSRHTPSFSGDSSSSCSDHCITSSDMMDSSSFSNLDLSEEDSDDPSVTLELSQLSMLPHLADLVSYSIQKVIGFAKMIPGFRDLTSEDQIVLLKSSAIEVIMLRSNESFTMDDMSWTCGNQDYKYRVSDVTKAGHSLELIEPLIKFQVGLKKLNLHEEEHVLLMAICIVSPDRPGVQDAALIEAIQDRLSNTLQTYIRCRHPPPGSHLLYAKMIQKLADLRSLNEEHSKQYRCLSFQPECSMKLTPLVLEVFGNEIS

The target is the same in test [7]. Kind of test: qHTS assay for small molecule agonists of vitamin D receptor signaling (AID 588543).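 Note: 0% = DMSO basal and 100% = reference agonist control.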 Particulars: HEK293T VDR-UAS-bla, beta-lactamase ratio, 16 h; series mostly up to 76.8 µM. Summed up: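 Measured: β-lactamase reporter activity (CCF4, 405 nm excitation, 460/530 nm emission) in HEK293T VDR-UAS-bla cells after 16 h compound exposure at 37 °C. Normalization against 50 nM 1α,25-dihydroxyvitamin D3 and DMSO; Hill-fit EC50.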

The nature of test [8]: qHTS assay for small molecule agonists of retinoid X receptor alpha signaling (AID 588544).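 For activation: 0% = DMSO basal wells and 100% = reference agonist.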 Particulars: HEK293T RXRa-UAS-bla, beta-lactamase reporter, 18 h; 530 nm emission.
Test [9] has as its target Retinoic acid receptor RXR-alpha (Homo sapiens) (UniProt P19793). The test is described as above. Conditions: HEK293T RXRa-UAS-bla, beta-lactamase reporter, 18 h; series mostly up to 76.7 µM.
Test [10] is described as follows: qHTS assay for small molecule antagonists of retinoid X receptor alpha signaling (AID 588546; active = well fitted inhibition curve with a large enough effect in the signal ratio, with a control signal flat, not every such curve was filed as active; the % refers to the signal ratio;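 note: cells stimulated with 9-cis-retinoic acid as agonist; % is set by controls: 0 for no effect and ±100 for the full control effect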). Particulars: HEK293T RXRa-UAS-bla, beta-lactamase ratio, antagonist mode; measured here: W530 green channel, cytotoxicity proxy. Summed up:
(§2)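 Beta-lactamase reporter inhibition, read as CCF4 fluorescence ratio (ex 405, em 460/530 nm) after 2 h at RT. HEK293T UAS-bla cells, 2500/well, were stimulated with 9-cis-RA at 500 or 100 nM final alongside test compound for 18 h at 37 C.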

The target in test [11] is Retinoic acid receptor RXR-alpha (Homo sapiens) (UniProt P19793). The test is described as above. Particulars: HEK293T RXRa-UAS-bla, beta-lactamase ratio, antagonist mode. Summed up:
as §2

Test [12] addresses Thyroid hormone receptor beta (Homo sapiens) (UniProt P10828). The test can be described thus: qHTS assay for small molecule antagonists of thyroid hormone receptor beta signaling (AID 588547; active = well fitted inhibition curve with a large enough effect in the signal ratio, with a control signal flat, not every such curve was filed as active; the % refers to the signal ratio;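 note: cells stimulated with 0.4 nM T3 agonist during compound exposure; % is set by controls: 0 for no effect and ±100 for the full control effect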). Particulars: TR-UAS-bla HEK293, beta-lactamase ratio, antagonist mode, 18 h. Summed up: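 TR-UAS-bla GripTite HEK293 cells in 2% charcoal/dextran FBS medium were preincubated 4 h at 37 C, given compound (0.59 nM to 92 uM) plus 0.4 nM T3 (final) for 18 h, then CCF4 for 2 h at RT; Hill fit gave IC50.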

Test [13] has as its target Voltage-gated inwardly rectifying potassium channel KCNH2 (Homo sapiens) (UniProt Q12809). The test can be described thus: qHTS Assay for Small Molecule Inhibitors of the Human hERG Channel Activity (AID 588834; active = well fitted inhibition curve with a large enough effect;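 note: top concentration of the series differs between compounds; % is set by controls: 0 for no effect and ±100 for the full control effect; lower thallium flux fluorescence means stronger hERG block; nearly all actives have a fitted effect of over 50% in size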). Particulars: U2OS BacMam hERG, FluxOR thallium flux fluorescence; series mostly up to 92.2 µM. Summed up: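 Blockade is seen as reduced FluxOR thallium-flux fluorescence in U2OS cells expressing hERG from a BacMam construct, in Opti-MEM with 2% FCS. Concentration-response data fitted to the Hill equation for AC50.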

Test [14] can be described thus: qHTS assay for small molecule activators of the p53 signaling pathway (AID 651743; active = well fitted activation curve with a large enough effect in the signal ratio, not every such curve was filed as active; the % refers to the signal ratio; note: % of control where 0% means no effect). Conditions: HCT-116 p53RE-bla, beta-lactamase FRET ratio, 16 h; stronger effect = higher value. Summed up:
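p53RE-bla HCT-116 cells with a stably integrated beta-lactamase reporter under p53 response elements were plated, rested 5 hours at 37 C/5% CO2, then exposed to compounds in DMSO for 16 hours at 37 C. LiveBLAzer B/G FRET substrate was read after 2 hours at room temperature.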

Test [15] in a line: qHTS assay for small molecule activators of the nuclear factor-kappa B (NF-kB) signaling pathway (AID 651749; active = well fitted activation curve with a large enough effect in the signal ratio; the % refers to the signal ratio; note: % of control where 0% means no effect). Conditions: NF-kB-bla ME-180 cells, beta-lactamase FRET ratio, 16 h; stronger effect = higher value. In short, it runs like this:
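ME-180 cells stably carrying a beta-lactamase reporter under an NF-kB response element were exposed to compound or DMSO vehicle for 16 hr at 37C, 5% CO2. Pathway activation was read by FRET, since reporter expression disrupts FRET.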

Test [16] addresses Thyroid hormone receptor beta (Homo sapiens) (UniProt P10828). Kind of test: qHTS assay for small molecule agonists of thyroid hormone receptor beta signaling (AID 588545).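 Note: 0% = DMSO only and 100% = 10 nM T3.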 Conditions: TR-UAS-bla GripTite HEK 293, beta-lactamase ratio, agonist mode, 18 h, percent of T3 response, DMSO as zero; series mostly up to 76.7 µM. In short, it runs like this: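 TR-UAS-bla GripTite HEK 293 cells (2500/well, medium with 2% charcoal/dextran FBS) were treated in agonist mode for 18 h at 37 C, titrated. Beta-lactamase was read by CCF4 ratio after 2 h; normalized to 10 nM T3 (100%) and DMSO, Hill-fitted for EC50 and efficacy.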

Test [17] can be described thus: qHTS assay for small molecule agonists of the antioxidant response element (ARE) signaling pathway (AID 651741; active = well fitted activation curve with a large enough effect in the signal ratio; the % refers to the signal ratio; note: % of control where 0% means no effect). Particulars: HepG2 ARE-bla reporter, beta-lactamase FRET ratio, 16 h; series mostly up to 96 µM. In short, it runs like this: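 ARE-bla HepG2 cells (beta-lactamase reporter under ARE control) were plated at 2,000 cells/well, preincubated 5 h at 37 C/5% CO2, then treated with DMSO-dissolved compounds for 16 h at 37 C; LiveBLAzer B/G FRET substrate added, fluorescence read after 2 h at room temperature.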

Glucocorticoid receptor (Homo sapiens), sequence (P04150 whole entry, looked up): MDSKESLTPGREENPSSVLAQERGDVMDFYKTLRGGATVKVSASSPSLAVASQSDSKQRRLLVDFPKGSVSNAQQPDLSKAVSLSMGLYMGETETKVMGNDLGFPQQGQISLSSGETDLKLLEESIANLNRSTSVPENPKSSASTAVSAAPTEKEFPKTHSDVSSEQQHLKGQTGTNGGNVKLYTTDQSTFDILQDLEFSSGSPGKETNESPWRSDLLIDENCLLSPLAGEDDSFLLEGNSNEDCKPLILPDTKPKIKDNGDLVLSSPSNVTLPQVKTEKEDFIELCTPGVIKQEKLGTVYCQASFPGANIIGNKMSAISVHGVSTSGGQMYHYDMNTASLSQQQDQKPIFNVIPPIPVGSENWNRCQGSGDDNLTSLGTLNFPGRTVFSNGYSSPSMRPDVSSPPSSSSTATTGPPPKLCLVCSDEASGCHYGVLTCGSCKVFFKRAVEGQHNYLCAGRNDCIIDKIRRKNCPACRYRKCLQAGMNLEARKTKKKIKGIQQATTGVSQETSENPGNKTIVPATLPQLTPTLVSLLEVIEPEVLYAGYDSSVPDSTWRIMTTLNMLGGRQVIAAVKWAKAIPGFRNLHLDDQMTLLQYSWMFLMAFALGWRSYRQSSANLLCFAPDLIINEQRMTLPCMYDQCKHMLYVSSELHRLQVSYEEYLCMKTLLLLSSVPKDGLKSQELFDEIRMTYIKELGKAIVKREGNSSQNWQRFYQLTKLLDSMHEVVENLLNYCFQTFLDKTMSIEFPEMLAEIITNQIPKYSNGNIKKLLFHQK
Thyroid hormone receptor beta (Homo sapiens), sequence (P10828 whole entry, looked up): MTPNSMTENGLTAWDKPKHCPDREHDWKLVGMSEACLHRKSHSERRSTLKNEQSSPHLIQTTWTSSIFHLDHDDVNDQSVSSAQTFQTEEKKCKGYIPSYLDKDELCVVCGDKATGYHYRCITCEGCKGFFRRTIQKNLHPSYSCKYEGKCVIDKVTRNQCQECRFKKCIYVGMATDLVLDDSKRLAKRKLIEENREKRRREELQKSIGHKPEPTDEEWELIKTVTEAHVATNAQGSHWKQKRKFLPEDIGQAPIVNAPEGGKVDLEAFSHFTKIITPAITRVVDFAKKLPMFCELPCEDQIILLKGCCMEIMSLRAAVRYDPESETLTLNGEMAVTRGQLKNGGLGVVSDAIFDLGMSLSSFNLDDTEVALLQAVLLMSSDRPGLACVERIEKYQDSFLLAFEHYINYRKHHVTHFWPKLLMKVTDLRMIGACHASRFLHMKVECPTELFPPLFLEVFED
Peroxisome proliferator-activated receptor gamma (Homo sapiens), sequence (P37231 whole entry, looked up): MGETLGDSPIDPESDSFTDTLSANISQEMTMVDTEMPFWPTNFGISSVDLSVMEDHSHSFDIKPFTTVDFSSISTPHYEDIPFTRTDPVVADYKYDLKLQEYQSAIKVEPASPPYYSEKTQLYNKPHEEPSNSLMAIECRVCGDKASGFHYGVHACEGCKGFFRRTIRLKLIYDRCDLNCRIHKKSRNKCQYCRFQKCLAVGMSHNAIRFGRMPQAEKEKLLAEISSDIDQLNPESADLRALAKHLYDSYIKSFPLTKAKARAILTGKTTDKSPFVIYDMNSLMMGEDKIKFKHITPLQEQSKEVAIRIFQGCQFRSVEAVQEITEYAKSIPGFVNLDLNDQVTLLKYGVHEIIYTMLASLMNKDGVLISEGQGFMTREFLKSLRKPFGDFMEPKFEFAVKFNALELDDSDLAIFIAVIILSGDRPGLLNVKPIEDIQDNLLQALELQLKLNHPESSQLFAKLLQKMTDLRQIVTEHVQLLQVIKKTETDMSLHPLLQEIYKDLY
Retinoic acid receptor RXR-alpha (Homo sapiens), sequence (P19793 whole entry, looked up): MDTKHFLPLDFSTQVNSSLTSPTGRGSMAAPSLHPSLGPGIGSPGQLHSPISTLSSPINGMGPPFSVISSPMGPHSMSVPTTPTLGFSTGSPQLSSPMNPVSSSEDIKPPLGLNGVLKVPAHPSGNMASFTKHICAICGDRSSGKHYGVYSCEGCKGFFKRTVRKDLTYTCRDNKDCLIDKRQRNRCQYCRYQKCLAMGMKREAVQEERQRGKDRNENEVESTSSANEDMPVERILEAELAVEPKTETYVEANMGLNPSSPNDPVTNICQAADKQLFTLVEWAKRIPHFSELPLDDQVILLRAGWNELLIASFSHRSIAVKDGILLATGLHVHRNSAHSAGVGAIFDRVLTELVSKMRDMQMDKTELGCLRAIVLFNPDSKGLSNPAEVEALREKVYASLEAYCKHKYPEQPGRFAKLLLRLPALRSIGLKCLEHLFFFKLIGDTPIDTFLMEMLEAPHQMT
Voltage-gated inwardly rectifying potassium channel KCNH2 (Homo sapiens), sequence (Q12809 whole entry, looked up): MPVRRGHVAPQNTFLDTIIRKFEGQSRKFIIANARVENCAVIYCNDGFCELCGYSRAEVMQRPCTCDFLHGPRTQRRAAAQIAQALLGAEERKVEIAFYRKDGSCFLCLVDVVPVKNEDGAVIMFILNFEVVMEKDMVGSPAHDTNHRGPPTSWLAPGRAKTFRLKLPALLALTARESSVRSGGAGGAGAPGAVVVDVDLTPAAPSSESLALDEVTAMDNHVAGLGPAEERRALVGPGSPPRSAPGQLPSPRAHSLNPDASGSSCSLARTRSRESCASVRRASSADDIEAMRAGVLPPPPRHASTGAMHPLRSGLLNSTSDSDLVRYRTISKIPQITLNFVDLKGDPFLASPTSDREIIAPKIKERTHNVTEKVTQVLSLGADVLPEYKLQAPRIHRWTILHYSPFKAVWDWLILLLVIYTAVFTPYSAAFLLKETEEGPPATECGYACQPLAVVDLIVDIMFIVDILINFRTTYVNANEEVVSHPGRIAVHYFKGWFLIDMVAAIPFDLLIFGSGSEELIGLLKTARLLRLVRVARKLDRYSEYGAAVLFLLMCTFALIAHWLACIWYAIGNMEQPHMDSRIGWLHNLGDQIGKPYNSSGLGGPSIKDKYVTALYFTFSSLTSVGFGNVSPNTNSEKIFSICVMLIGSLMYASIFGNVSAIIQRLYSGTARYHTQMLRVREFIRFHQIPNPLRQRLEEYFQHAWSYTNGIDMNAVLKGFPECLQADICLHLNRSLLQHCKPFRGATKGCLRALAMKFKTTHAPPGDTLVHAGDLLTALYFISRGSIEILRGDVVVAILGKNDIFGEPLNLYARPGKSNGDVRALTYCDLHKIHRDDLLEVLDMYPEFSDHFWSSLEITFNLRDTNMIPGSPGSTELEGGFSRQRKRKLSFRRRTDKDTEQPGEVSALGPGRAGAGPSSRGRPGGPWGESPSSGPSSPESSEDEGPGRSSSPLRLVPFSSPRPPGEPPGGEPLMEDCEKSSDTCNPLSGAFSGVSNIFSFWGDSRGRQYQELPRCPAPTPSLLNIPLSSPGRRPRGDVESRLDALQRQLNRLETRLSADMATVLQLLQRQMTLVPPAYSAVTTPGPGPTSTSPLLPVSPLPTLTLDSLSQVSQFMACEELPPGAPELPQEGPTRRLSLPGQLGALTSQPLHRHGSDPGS

With `CCCC=O`, the activation in test [1] was -2.2% (inactive); in test [14], -2.76% (inactive); in test [15], -4.7% (inactive). The outcome in test [2], in [5], in test [6], in [7] and in test [9] was inactive. Besides, the max response was 10.5% in test [3], -4.54% in test [8], 6.82% in test [10] and 14.7% (inactive) in test [11]. The Potency result in test [4] and in test [13] was “inactive” in each case. In addition, in test [12], the activity change % (negative = inhibition) was -7% (inactive).
For `CC=O`, the values for the activation in test [1], in [14] and in test [15] were -2.95% (inactive), 0.53% (inactive) and 9.05% (inactive), respectively. Moreover, the result in [2], in test [5], in test [6], in [9] and in [16] was inactive. The max response in test [3] is 23.9%; in test [8], -8.77%; in [10], -2.19%; in test [11] it was -0.48% (inactive). The Potency entry in test [4], in test [13] and in test [17] was “inactive” throughout.
As for `Nc1ccc(F)cc1F`, the activation is -11.6% (inactive) in [1], -3.46% (inactive) in test [14] and -1.13% (inactive) in [15]. Also, the outcome in test [2], in [5], in test [6], in test [7] and in test [9] was inactive. Besides, the max response in [3] was -4.23%; in test [8], -10.9%; in test [10], -8.47%; in test [11], 16.2% (inactive). In addition, the Potency entry in [4], in test [13] and in [17] was “inactive” each time.
Consider `COc1ccc(OC)cc1`, for which the activation was -0.922% (inactive) in [1], 1.53% (inactive) in [14] and -2.07% (inactive) in [15]. Further, the result in [2], in test [5], in test [6], in test [7] and in test [9] was inactive. In addition, the max response in test [3] is -6.1%; in [8] it was -11%; in test [10], -6.6%. Also, the Potency result in test [4] and in test [13] was “inactive” in each case.
`CC(C)(c1cc(Br)c(OCC(Br)CBr)c(Br)c1)c1cc(Br)c(OCC(Br)CBr)c(Br)c1` (configuration not stated): the activation is 11.6% (inactive) in [1] and 2.84% (inactive) in test [14]. Also, the result in test [2], in test [5], in test [6] and in [7] was inactive. The values for the max response in [3], in test [10] and in test [11] were -13.7%, -15.9% and 2.49% (inactive), respectively. Also, the Potency entry in test [4], in test [13] and in test [17] was “inactive” throughout. Further, the activity change % (negative = inhibition) in test [12] was -9.17% (inactive).
As for `CCNS(=O)(=O)c1ccc(C)cc1`, the activation in [1] is -0.758% (inactive); in test [14], -2.94% (inactive). For the same compound, the outcome in test [2], in [5] and in test [9] was inactive. Besides, the max response in test [3] is 8.52%; in test [8], 7.68%; in [10] it was 0.888%; in test [11], 3.72% (inactive). The Potency entry in [4], in [13] and in [17] was “inactive” in each case. For the same compound, the activity change % (negative = inhibition) in test [12] was -4.68% (inactive).
As for `CC#N`, the results for the activation in test [1], in test [14] and in test [15] were -2.4% (inactive), -3.18% (inactive) and -1.06% (inactive), respectively. For the same compound, the outcome in test [2], in test [9] and in test [16] was inactive. Also, the max response in test [3] is 21.5%; in test [8] it was 8.5%; in test [10] it was -2.35%; in [11], 10.2% (inactive). The Potency result in test [4] and in test [13] was “inactive” each time. In addition, the activity change % (negative = inhibition) in [12] is 12.3% (inactive).
